{"source": "PubChem BioAssay (NCATS)", "note": "The source made the active and inactive calls. The call rests on the fitted dose curve. Where a SMILES comes first, the peptide text is derived from it. [ ]: non-standard residue; d: D form. The star is where a group is joined. Benzoyl(4-tBu) = CC(C)(C)c1ccc(C(=O)*)cc1; Lys(Et2) = CCN(CC)CCCC[C@H](N)C(=O)O", "data": [{"assay": "qHTS drug screen for cell cycle checkpoint inhibitors in PARPi-resistant BRCA-mutant ovarian cancer cell lines. (AID 1963452)", "conditions": "PEO1/OlaR viability, CellTiter-Glo luminescence, 96 h; stronger effect = lower value", "outline": "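PEO1, PEO4 and PEO1/OlaR ovarian cancer cells, 600 per well, exposed 96 h at 37C to a dilution series. Viability read by CellTiter-Glo luminescence, normalized to DMSO and empty wells; activity summarized as Z-AUC.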", "values": [{"smiles": "CCC(C)CNCC(=O)N1CCc2sccc2C1c1cccc(C)n1", "note": "(stereo unspecified)", "Z-AUC": "-0.668 (inactive)"}, {"smiles": "CS(=O)(=O)c1ccc(-c2cnc(NCc3ccco3)n3cnnc23)cc1", "Z-AUC": "1.04 (inactive)"}, {"smiles": "O=c1c(-c2ccc(O)cc2)coc2c([C@@H]3O[C@H](CO)[C@@H](O)[C@H](O)[C@H]3O)c(O)ccc12", "Z-AUC": "1.23 (inactive)"}, {"smiles": "CCC(=O)O[C@]1(C(=O)CO)CC[C@H]2[C@@H]3CCC4=CC(=O)CC[C@]4(C)[C@H]3CC[C@@]21C", "Z-AUC": "1.13 (inactive)"}, {"smiles": "O=S(=O)(Nc1ccc(-c2cccnc2)c2cccnc12)c1cccc(C(F)(F)F)c1", "Z-AUC": "0.456 (inactive)"}, {"smiles": "O=C(O)c1ccccc1-c1ccc(/C=c2\\sc3nc4cc(Br)cnc4n3c2=O)o1", "Z-AUC": "-0.492 (inactive)"}, {"smiles": "O=c1[nH]nc2c3c(cccc13)NC(CN1Cc3ccccc3C1)=N2", "Z-AUC": "-0.263 (inactive)"}, {"smiles": "O=C([O-])C[O-].[Pt+2]", "Z-AUC": "1.62 (inactive)"}, {"smiles": "Cc1cc(O)cc2c1[C@]1(C)CC[C@H]3C(C)(C)CCC[C@]3(C)[C@H]1C2", "Z-AUC": "1.24 (inactive)"}, {"smiles": "N=C1S/C(=C\\c2ccc(-c3ccc4c(c3)C(=O)NC4=O)o2)C(=O)N1c1ccc(Br)cc1", "Z-AUC": "0.761 (inactive)"}, {"smiles": "CCN(CC)CCCC[C@H](NC(=O)[C@H](CC(C)C)NC(=O)[C@H](C)NC(=O)[C@H](Cc1ccccc1)NC(=O)c1ccc(C(C)(C)C)cc1)C(=O)N[C@@H](CO)C(=O)OC", "note": "({Benzoyl(4-tBu)}-FAL[Lys(Et2)]S-OMe)", "Z-AUC": "-0.334 (inactive)"}, {"smiles": "CO[C@H]1/C=C/O[C@@]2(C)Oc3c(C)c(O)c4c(O)c(c5c(nc6cc(C)ccn65)c4c3C2=O)NC(=O)/C(C)=C\\C=C\\[C@H](C)[C@H](O)[C@@H](C)[C@@H](O)[C@@H](C)[C@H](OC(C)=O)[C@@H]1C", "Z-AUC": "-0.712 (inactive)"}, {"smiles": "COC(=O)[C@H]1[C@@H](O)[C@@]2(O)c3c(OC)cc(O[C@@H]4O[C@@H]([C@@H](O)CO)CO[C@H]4OC)cc3O[C@@]2(c2ccc(OC)cc2)[C@@H]1c1ccccc1", "Z-AUC": "1.19 (inactive)"}, {"smiles": "COc1nc(N)nc2c1ncn2C1OC(CO)C(O)C1O", "note": "(stereo unspecified)", "Z-AUC": "-0.613 (inactive)"}, {"smiles": "O=C(CCCCCCC(=O)N/N=C/c1ccc(N(c2ccccc2)c2ccccc2)cc1)NO", "Z-AUC": "1.09 (inactive)"}, {"smiles": "O=C(O)CCNc1cc(N2CCc3ccccc3CC2)nc(-c2cccnc2)n1", "Z-AUC": "1.21 (inactive)"}, {"smiles": "Cc1cc(-c2cnn3c(NCC4CC(C)(O)C4)cc(Oc4cccnc4)nc23)ccc1C(=O)NC1CC1", "note": "(stereo unspecified)", "Z-AUC": "-0.227 (inactive)"}, {"smiles": "CC(C)n1c(=O)cc(N[C@@H](C)c2ccccc2)[nH]c1=O", "Z-AUC": "-0.0266 (inactive)"}, {"smiles": "O=C(O)C[C@H]1CCc2c1[nH]c1ccc(OCc3ccc(C4CCCC4)c(C(F)(F)F)c3)cc21", "Z-AUC": "1.56 (inactive)"}, {"smiles": "Cn1cc(/C=C/C(=O)c2cccc(F)c2)cc1/C=C/C(=O)NO", "Z-AUC": "0.818 (inactive)"}, {"smiles": "Nc1nccc(-c2c(-c3ccc(F)cc3)ncn2C2CCN(Cc3ccon3)CC2)n1", "Z-AUC": "0.042 (inactive)"}, {"smiles": "CC1(C)S[C@H]2[C@H](NC(=O)[C@@H](N)c3ccc(O)cc3)C(=O)N2[C@H]1C(=O)O", "Z-AUC": "-0.122 (inactive)"}, {"smiles": "CC(C)(NS(=O)(=O)c1ccc2c(Cl)cnc(N=C(N)N)c2c1)C(=O)O", "Z-AUC": "-0.917 (inactive)"}, {"smiles": "CCS(=O)(=O)N1CCC(C(C)n2c(C)c(C(=O)NCc3c(OC)cc(C)[nH]c3=O)c3ccccc32)CC1", "note": "(stereo unspecified)", "Z-AUC": "1.37 (inactive)"}, {"smiles": "CN1CCN(C(=O)[C@H]2[C@@H](C(=O)O)[C@H]3CC[C@@H]2O3)CC1", "Z-AUC": "0.39 (inactive)"}, {"smiles": "CC(=O)N1CCN(c2ccc(NC(=O)Cc3cnc(-c4ccnc(F)c4)c(C)c3)nc2)CC1", "Z-AUC": "1.31 (inactive)"}, {"smiles": "O=C(O)CCCCN(CCc1ccccc1OCc1ccc(CCc2ccccc2)cc1)Cc1ccc(C(=O)O)cc1", "Z-AUC": "0.163 (inactive)"}, {"smiles": "CC(=O)N[C@H]1[C@H](O[C@@H]2c3ccc(c(Cl)c3)Oc3cc4cc(c3O[C@@H]3O[C@H](CO)[C@@H](O)[C@H](O)[C@H]3NC(=O)CCCCCCCC(C)C)Oc3ccc(cc3Cl)C[C@H]3NC(=O)[C@H](N)c5ccc(O)c(c5)Oc5cc(O)cc(c5)[C@H](NC3=O)C(=O)N[C@H]4C(=O)N[C@H]3C(=O)N[C@@H]2C(=O)N[C@@H](C(=O)O)c2cc(O)cc(O[C@H]4O[C@H](CO)[C@@H](O)[C@H](O)[C@@H]4O)c2-c2cc3ccc2O)O[C@H](CO)[C@@H](O)[C@@H]1O", "Z-AUC": "0.721 (inactive)"}, {"smiles": "O=C(Nc1cccc(C(F)(F)F)c1)c1cccc2cc(Oc3cc(CO)ncn3)ccc12", "Z-AUC": "-0.478 (inactive)"}, {"smiles": "NC1=N[C@@]2(c3cc(NC(=O)c4ccc(F)cn4)ccc3F)COC[C@H]2CS1", "Z-AUC": "1.41 (inactive)"}, {"smiles": "C[C@@H]1CC(=O)Nc2cccc(-c3ccc4c(c3)c(-c3cnn(C)c3)nn4C)c2N1", "Z-AUC": "1.34 (inactive)"}, {"smiles": "C=C1C[C@H]2C=Nc3cc(OCCCOc4cc5c(cc4OC)C(=O)N4CC(=C)C[C@H]4C=N5)c(OC)cc3C(=O)N2C1", "Z-AUC": "1.4 (inactive)"}, {"smiles": "O=c1ncccn1[C@@H]1O[C@H](CO)[C@@H](O)[C@H]1O", "Z-AUC": "-0.938 (inactive)"}, {"smiles": "CONC(=O)Nc1ccc(-c2sc3c(c2CN(C)C)c(=O)n(-c2ccc(OC)nn2)c(=O)n3Cc2c(F)cccc2F)cc1", "Z-AUC": "0.387 (inactive)"}, {"smiles": "CC(C)(O)CC[C@@H](O)[C@](C)(O)[C@H]1CC[C@@]2(O)C3=CC(=O)[C@@H]4C[C@@H](O)[C@@H](O)C[C@]4(C)[C@H]3CC[C@]12C", "Z-AUC": "0.631 (inactive)"}, {"smiles": "Cc1c(-c2c(-c3ccc(F)o3)sc3ncnc(O[C@@H](Cc4ccccc4OCc4ccnn4CC(F)(F)F)C(=O)O)c23)ccc(OCCN2CCN(C)CC2)c1Cl", "Z-AUC": "0.0867 (inactive)"}]}]}
